Rows were chosen to be rich in hits. Some 11% of all compounds tested hit in one or more screens of this group.
USP30 block – inhibitors of human USP30 deubiquitinase; Q70CQ3; purified USP30, Ub-rhodamine cleavage fluorescence; inhibition, % at 25 µM; 47,000 tested, 5.3% active
USP28 inh – human USP28 deubiquitinase inhibition; 47,000 tested, 3% active; AID 1645857; inhibition, % at 25 µM; purified USP28, Ub-rhodamine cleavage fluorescence, 30 min; Q96RU2
OTUD3 block – blocks human OTUD3 ubiquitin-rhodamine cleavage; Q5T2D3; purified OTUD3, Ub-rhodamine fluorescence, 2 h; inhibition, % at 25 µM; 47,000 tested, 0.7% active; AID 1645858
USP17 block – inhibitors of human USP17 deubiquitinase | inhibition, % at 50 µM | purified USP17, Ub-rhodamine cleavage fluorescence, 3 h | A8MUK1 | AID 1645855 | 47,000 tested, 6.5% active
Target sequence (A8MUK1 whole entry, looked up): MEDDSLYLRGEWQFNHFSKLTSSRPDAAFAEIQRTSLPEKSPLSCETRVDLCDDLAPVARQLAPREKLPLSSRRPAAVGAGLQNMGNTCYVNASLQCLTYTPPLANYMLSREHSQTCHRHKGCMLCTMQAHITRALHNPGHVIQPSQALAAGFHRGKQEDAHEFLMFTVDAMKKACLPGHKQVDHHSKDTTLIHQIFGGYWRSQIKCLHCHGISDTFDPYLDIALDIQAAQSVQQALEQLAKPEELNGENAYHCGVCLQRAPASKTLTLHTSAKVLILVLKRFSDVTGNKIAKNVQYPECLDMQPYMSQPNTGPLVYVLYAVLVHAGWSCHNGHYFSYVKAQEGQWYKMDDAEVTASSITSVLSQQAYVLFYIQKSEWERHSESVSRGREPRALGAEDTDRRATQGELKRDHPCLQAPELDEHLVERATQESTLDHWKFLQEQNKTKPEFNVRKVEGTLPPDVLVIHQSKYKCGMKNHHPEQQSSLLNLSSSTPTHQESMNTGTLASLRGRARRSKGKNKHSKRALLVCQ
* marks the source's active call; other numbers are inactive results; . = no result given. Cut-off read from the data, not from the text of the source: active = inhibition above about 30%; inactive = the rest.

SMILES	USP30 block	USP28 inh	OTUD3 block	USP17 block
Cc1ccccc1NC(=NS(=O)(=O)c1ccccc1)c1ccc(Cl)cc1	8	44*	4	5
O=C(Cn1cc(S(=O)(=O)N2CCCCCC2)ccc1=O)Nc1ccccc1	-13	-9	-3	36*
C[C@]12C[C@@H](c3cccc(C(F)(F)F)c3)N(C(=O)c3ccn[nH]3)[C@H]1CCCCC(=O)N2	-3	-3	17	-44
COc1ccc(Cn2nnc(C(=O)N3CCCCC3)c2-n2cccc2)cc1	-61	-5	-4	30*
COC(=O)c1ccc(Cn2nnc3c(=O)[nH]c(C4CCCN(S(=O)(=O)c5ccc(C)cc5)C4)nc32)cc1 (stereo not drawn)	36*	32*	13	27
COc1cc(O)c2c(=O)cc(C)oc2c1CC=C(C)C	31*	30	1	38*
CC1CCN(S(=O)(=O)N2CCCC(C(=O)NCCCN3CCN(Cc4ccccc4)CC3)C2)CC1 (stereo not drawn)	0	1	0	4
O=C(N[C@H]1CCCc2ccccc21)c1cc(-c2ccco2)on1	-155	0	1	47*
CCc1cc(C(c2ccc(OC)c(OC)c2)N2CCOCC2)c(NC(=O)c2ccccc2)s1 (stereo not drawn)	.	.	6	16
CC(=O)c1cccc(NC(=O)c2ccc(N3CCCCC3)nn2)c1	57*	18	4	49*
Nc1c(-c2ccccn2)nsc1C(=O)N1CCN(c2ccc(F)cc2)CC1	36*	6	5	24
CC1Oc2ccc(NC(=O)c3cccc(NC(=O)c4cccs4)c3)cc2NC1=O (stereo not drawn)	-4	1	-15	38*
CCc1ccc2[nH]c3c(c(=O)c2c1)CN(CC(=O)NCc1ccc2c(c1)OCO2)CC3	24	19	-8	70*
CCC(=O)Nc1nc(-c2ccc(C)cc2)ns1	-80	6	-9	46*
Cn1c(=O)c2c(ncn2CCOc2ccc(F)cc2)n(C)c1=O	30	33*	9	16
Cc1ccc2c(c1)c(=O)cc(C(F)(F)F)n2C[C@H]1CCCN1C(=O)C1CC1	41*	14	5	-2
COc1ccc(CC(=O)Nc2ccc3nc(N4CCOCC4)cc(C)c3c2)cc1	38*	22	9	53*
CCC1CCCCN1C(=O)c1cc2c(=O)n3ccccc3nc2n1CCCOC (stereo not drawn)	-29	-5	-5	1
Cc1ccc(-n2c(-c3cccs3)cn3c4c(=O)n(C)c(=O)n(C)c4nc23)cc1	-2	-4	-5	36*
CCOC(=O)c1c(C)oc2nc(CSc3ccccc3)[nH]c(=O)c12	-4	61*	-2	12
COc1cccc(-n2nnc(C(=O)Nc3ccc(Oc4ccccc4)cc3)c2C)c1	-15	22	-2	-7
O=C(NCc1ccccc1Cl)C1CCn2c(nc3ccccc32)C1 (stereo not drawn)	-3	-2	-2	-12
COc1ccc(C2CN3C(=O)c4ccccc4C3c3[nH]c4ccccc4c32)cc1 (stereo not drawn)	-46	7	-6	5
O=C(OC1CSc2nc3ccccc3n2C1)c1ccc([N+](=O)[O-])o1 (stereo not drawn)	-62	-2	5	96*
COc1ccc(Cn2nnc(C(=O)NC(C)C)c2-n2cccc2)cc1	-81	6	0	15
SMILES	USP30 block	USP28 inh	OTUD3 block	USP17 block
Cc1cc2nc(Oc3cccc(Cl)c3)c3ccccc3n2n1	-3	-11	-6	62*
COc1ccc(C(=O)Nc2cc(-c3cccnc3)no2)cn1	15	0	-1	0
CC(NC(=O)c1ccccc1)c1nc2ccccc2n1CC(=O)Nc1ccc(F)cc1 (stereo not drawn)	17	8	15	39*
O=C(CC(c1ccccc1)c1ccccc1)NCc1ccccc1F	17	-3	0	3
COc1ccc2cc1Oc1cc(ccc1OC)C(O)C13SSC4(C(=O)N1C)C(O)C1=COC=CC(OC2=O)C1N4C3=O (stereo not drawn)	73*	-10	9	-32
Cc1ccccc1CSCC(=O)Nc1ccc2[nH]c(=O)[nH]c2c1	42*	32*	0	45*
O=C(CN1C(=O)COc2ccc(Cl)cc21)Nc1cccc2ncccc12	-114	-5	-15	60*
CC1(C(=O)NCc2ccccc2)Cn2c(cc3ccccc32)C(=O)N1Cc1cccnc1 (stereo not drawn)	-31	8	9	12
COc1cccc(CCN2C[C@H]3CCN(C(=O)c4cc(C)on4)CC[C@H]3S2(=O)=O)c1	6	3	7	0
Cc1cccc2c(=O)c3c([nH]c12)CCN(CC(=O)NCc1ccccc1)C3	-154	-28	-38	-167
CCOC(=O)c1cn(C2CC2)c2cc(N3CCNCC3)c([N+](=O)[O-])cc2c1=O	58*	36*	14	-7
CC1CCc2onc(C(=O)NCc3ccccn3)c2C1 (stereo not drawn)	5	5	8	6
Cc1noc(-c2ccc(N3CCCC(C(=O)NCc4ccc(F)cc4)C3)nc2)n1 (stereo not drawn)	28	16	14	58*
CC(C)=CCCC1(C)OC2=C(C(=O)c3cc(O)cc(O)c3C2=O)[C@H]2C=C(C)CC[C@H]21 (stereo partly drawn)	-16	18	0	86*
Cn1c(SCC(=O)c2ccc3c(c2)OCCCO3)nnc1-c1ccc2ccccc2c1	49*	31*	11	27
N#Cc1ccc(CN2CCC3(Cc4ccccc4CNC3=O)C2)cc1 (stereo not drawn)	-5	-14	-4	-9
O=C(Nc1cnc(N2CCCC2)nc1)c1ccc(F)c(F)c1	-388	-125	-104	-135
CC(C)(C)c1ccc(N(CC(N)=O)S(C)(=O)=O)cc1	34*	3	4	11
O=C(C1CCCN(Cc2cccc(Cl)c2)C1)N1CCC(Cc2ccccc2)CC1 (stereo not drawn)	-21	-15	-15	-13
COc1ccccc1C1CCNc2ccccc2N1 (stereo not drawn)	-49	-16	-9	0
Cc1ccc(C(=O)NCC(=O)Nc2nc3ccccc3[nH]2)c(C)c1	-22	13	-5	57*
COc1ccc(NC(=O)c2nnn(-c3ccccc3)c2C)cc1Cl	-4	7	0	10
Cc1cc(-c2cnc(NCCCN3CCOCC3)nc2-c2ccco2)on1	-66	-16	-3	-10
CN(Cc1ccccc1)C(=O)Cn1cnc2c(cnn2C)c1=O	-4	-13	-8	1
CCCCCCNc1ncnc2c1sc1nc(-c3ccccc3)c3c(c12)CC(C)(C)OC3	31*	27	14	16
COc1ccc(NC(=O)c2cc(S(=O)(=O)N(C)C)ccc2N2CCCC2)cc1Cl	15	1	4	2
O=C(COc1ccc2ccc(=O)oc2c1)c1ccc2c(c1)OCCO2	-179	-20	-3	43*
CC(Nc1ccccc1Oc1ccccc1)C(=O)N1CC(=O)Nc2ccccc21 (stereo not drawn)	3	37*	-6	6

Source: PubChem BioAssay
